# Source: PubChem (The Scripps Research Institute Molecular Screening Center)
# TEAD-YAP block: TEAD-YAP interaction inhibition, primary screen, TEAD-YAP interaction inhibitor project, luminescence, HEK-TIYL cells; TEAD-Gal4/YAP UAS-luciferase luminescence; inhibition, % at 9.12 µM; 640,000 compounds, 1.4% hits; AID 1259422, 2018; in the data active = inhibition above about 32%
# FBW7 activator: FBW7 E3 ligase activators, primary screen, biochemical, AlphaScreen, human | normalized activity (activation), % at 26.1 µM | AlphaScreen FBW7–phospho-cyclin E peptide binding, activator screen | 650,000 compounds, 0.13% hits | AID 1259310, 2017 | F-box/WD repeat-containing protein 7 (Homo sapiens), Q969H0; in the data active = normalized activity above about 1.9%;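 also: purified mutant Fbw7 with reduced substrate affinity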
# MITF inh: MITF inhibitors, primary screen, biochemical, AlphaScreen, human. Microphthalmia-associated transcription factor (Homo sapiens), O75030. AlphaScreen MITF homodimerization, bead proximity signal. inhibition, % at 2.6 µM. 650,000 compounds, 0.91% hits. AID 1259374, 2018; in the data active = inhibition above about 50%
# GPR151 ag: activators of human GPR151, primary screen, cell-based, PathHunter beta-arrestin, luminescence. G-protein coupled receptor 151 (Homo sapiens), Q8TDV0. PathHunter beta-arrestin GPR151 cells. activation, % at 11.2 µM. 650,000 compounds, 1% hits; in the data active = activation above about 4.9%
# MITF inh conf: MITF inhibitors, retest of hits, confirmation, biochemical, AlphaScreen, triplicate; shares compounds with MITF inh; AlphaScreen MITF homodimerization, biotin/His-MITF beads; inhibition, % at 2.6 µM; 4,700 compounds, 16% hits;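 active = inhibition above a cutoff derived from the DMSO control wells, cut at about 28% in these data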;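 also: inhibitors lower the bead chemiluminescence by keeping MITF from dimerizing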
# AS interf ctr: AlphaScreen optical interference compounds, counter-screen for MITF inhibitor project, biochemical, triplicate; shares compounds with MITF inh; LysRS AlphaScreen counterscreen, signal interference; inhibition, % at 2.6 µM; 4,700 compounds, 7.6% hits; AID 1259376, 2018;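 active = inhibition above a cutoff derived from the DMSO control wells, cut at about 30% in these data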
# A number is an active result; 0 = inactive; - = not tested or not shown. Most compounds without a hit are left out; they make up all but 3.4% or so of the library.
SMILES,TEAD-YAP block,FBW7 activator,MITF inh,GPR151 ag,MITF inh conf,AS interf ctr
Cc1ccc(C(C)(C)C)c(OCCNCCN)c1,0,0,79.8,0,0,0
CS(=O)(=O)N1CCN(CC(=O)c2ccco2)CC1,0,0,56.8,0,0,0
CCS(=O)(=O)N1CCN(CC(=O)c2ccco2)CC1,0,0,55.8,0,0,0
CCN1CCN(C(=O)c2sc3ncnc(N4CCN(c5ccccn5)CC4)c3c2C)CC1,0,0,0,0,-,-
O=C(Cc1ccc(-c2ccccc2)cc1)OCC(=O)N1CCCC1,0,0,0,0,-,-
CC(Oc1ccc2oc3ccccc3c2c1)C(=O)NC(N)=O (centres undefined),0,0,0,0,-,-
COC(=O)C(C)CN1CCN(Cc2ccccc2)CC1 (centres undefined),0,0,78,0,0,0
Cc1nc(N2CCCCC2)c2ccsc2n1,0,0,92,0,0,0
N#Cc1c(N)nc2c(c1-c1ccsc1)CCCCCC2,0,0,0,0,-,-
CCCCC(=O)N1c2ccccc2NC2=C(C(=O)CCC2)C1c1ccc(Cl)cc1Cl (centres undefined),0,0,0,0,-,-
COc1ccccc1NC(=O)N1CCCC1C(=O)NCc1ccccc1Cl (centres undefined),0,0,73,0,0,0
O=C1C2C(C(=O)N1c1ccccc1F)C1C=CC2C12CC2 (centres undefined),0,0,0,0,-,-
O=C(Nc1ccc(I)cc1)c1cccc(S(=O)(=O)N2CCOCC2)c1,0,0,0,0,-,-
O=C(Nc1nc2ccccc2[nH]1)c1cccc(Br)c1,0,0,0,0,-,-
Cc1cc(Cl)cc(C)c1OCCN1CCNCC1,0,0,55,0,0,0
CC1(C)CC(N2COc3c(cc(Cl)c4cccnc34)C2)CC(C)(C)N1,40,0,52,0,68,100
COc1cccc(CN2CCN(Cc3ccc(F)cc3)CC2)c1OC,0,0,80,0,0,0
CNC(=O)[C@@H]1C[C@H](NCc2ccccc2Cl)CN1Cc1ccccc1,0,0,0,0,-,-
CCC(C)NC(=O)c1cccc(N2CCCC2=O)c1 (centres undefined),0,0,0,0,-,-
O=C(c1ccco1)N1CCN(Cc2ccccc2F)CC1,0,0,61,0,0,0
CN(C)CCOCCOc1cccc(Oc2ccccc2)c1,0,0,0,0,-,-
CCOc1cc(C=C2C(=O)N(C)C(=O)N(C)C2=O)cc(Cl)c1O,0,0,0,0,-,-
COc1ccccc1CN1CCN(Cc2ccccn2)CC1,0,0,65,0,0,0
O=C1COc2cc(-c3c(N4CCCC4)c(=O)c3=O)ccc2N1,0,0,0,0,-,-
CCc1cccc(OCCn2ccnc2)c1,0,0,53.8,0,0,0
SMILES,TEAD-YAP block,FBW7 activator,MITF inh,GPR151 ag,MITF inh conf,AS interf ctr
Cc1ncc(CN2CCC(C(=O)Nc3ccc(-n4cccn4)cc3)CC2)s1,0,0,0,0,-,-
O=C(CNCCN1CCOCC1)Nc1ccc(N2CCCCC2)cc1,0,0,93.0,0,0,0
OCCC1CN(Cc2ccccc2C(F)(F)F)CCN1C1CCCC1 (centres undefined),0,0,0,0,-,-
C(=N\Nc1nc(-c2ccccn2)cs1)/c1cccnc1,0,0,52,0,30,54
COc1ccc(CN(C)C2CCN(C)CC2)c(C)c1C,0,0,59,0,0,0
COc1ccc(-c2cc3ccccc3n2CC(O)CNCCO)cc1 (centres undefined),0,0,53,0,0,0
COc1ccc(CCNc2ccc(Cl)cn2)cc1OC,0,0,97,0,0,0
COc1cc(OC)c(OC)cc1CN1CCN(Cc2ccc(C)cc2C)CC1,0,0,70,0,0,0
Cc1cccc(C)c1NC(=O)NC1(C(=O)NCCCN2CCCC2=O)CCCCC1,0,0,0,0,-,-
CN1C(=O)Cc2cc(NC(=O)c3cccc(Br)c3)ccc21,0,0,0,0,-,-
Nc1ncnc(N/N=C/c2cccnc2)c1[N+](=O)[O-],0,0,0,0,-,-
COc1ccccc1OCC(=O)Nc1nc(CSCc2ccc(F)cc2)cs1,0,0,0,0,-,-
